# Compound activity from PubChem BioAssay.
# aSyn 5UTR inh = 5' untranslated region of α-synuclein, MLPCN primary screen; inhibition, % (tested at 7.5 µM); alpha-synuclein 5'UTR reporter, inhibitor activity; 300,000 compounds, 0.82% hits; in the data active means inhibition above about 60%; inconclusive means no clear call, values can overlap the other calls;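 further: H4 neuroglioblastoma cells stably carrying SNCA 5'UTR luciferase fusion; 0% = DMSO wells and 100% = positive control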
# Jurkat NFkB inh = lowers PMA/ionomycin-induced NF-kB signal in Jurkat cells; inhibition, % at 4 µM; 330,000 compounds, 0.53% hits; AID 435003; PMA/ionomycin-induced NF-kB luciferase reporter, luminescence; in the data active means inhibition above about 50%
# Gli-Sufu block = blocks Gli-Sufu signaling in a luciferase reporter; 340,000 compounds, 0.74% hits; Sufu-KO-LIGHT fibroblasts, Gli luciferase reporter luminescence; AID 588413; inhibition, % at 5 µM;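 active means inhibition above about 55%, limit read from the data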;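 further: 0% = DMSO-treated cells and 100% = wells with medium but no cells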
# Mdm2 MdmX PPI = inhibitors of human Mdm2/MdmX interaction | inhibition, % at 8 µM | AID 485346 | SaOS-2 split-luciferase Mdm2/MdmX complementation, luminescence | 330,000 compounds, 3% hits | O15151+Q00987;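 active means inhibition of at least 50% at 8 µM in the primary screen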
# Target sequence (O15151 whole entry, looked up): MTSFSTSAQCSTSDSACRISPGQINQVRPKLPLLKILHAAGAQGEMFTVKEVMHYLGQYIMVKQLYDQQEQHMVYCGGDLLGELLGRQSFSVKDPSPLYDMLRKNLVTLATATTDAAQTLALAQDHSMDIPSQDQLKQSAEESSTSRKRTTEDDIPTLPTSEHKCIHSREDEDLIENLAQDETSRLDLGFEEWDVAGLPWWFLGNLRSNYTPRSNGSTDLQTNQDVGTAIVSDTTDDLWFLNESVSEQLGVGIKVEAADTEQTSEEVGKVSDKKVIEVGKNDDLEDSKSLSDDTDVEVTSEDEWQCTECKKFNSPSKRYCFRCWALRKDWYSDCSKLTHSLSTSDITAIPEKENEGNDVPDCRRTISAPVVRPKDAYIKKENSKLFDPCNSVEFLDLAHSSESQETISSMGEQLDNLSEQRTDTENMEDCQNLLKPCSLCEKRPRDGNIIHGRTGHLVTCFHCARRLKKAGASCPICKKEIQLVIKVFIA
# Target sequence (Q00987 whole entry, looked up): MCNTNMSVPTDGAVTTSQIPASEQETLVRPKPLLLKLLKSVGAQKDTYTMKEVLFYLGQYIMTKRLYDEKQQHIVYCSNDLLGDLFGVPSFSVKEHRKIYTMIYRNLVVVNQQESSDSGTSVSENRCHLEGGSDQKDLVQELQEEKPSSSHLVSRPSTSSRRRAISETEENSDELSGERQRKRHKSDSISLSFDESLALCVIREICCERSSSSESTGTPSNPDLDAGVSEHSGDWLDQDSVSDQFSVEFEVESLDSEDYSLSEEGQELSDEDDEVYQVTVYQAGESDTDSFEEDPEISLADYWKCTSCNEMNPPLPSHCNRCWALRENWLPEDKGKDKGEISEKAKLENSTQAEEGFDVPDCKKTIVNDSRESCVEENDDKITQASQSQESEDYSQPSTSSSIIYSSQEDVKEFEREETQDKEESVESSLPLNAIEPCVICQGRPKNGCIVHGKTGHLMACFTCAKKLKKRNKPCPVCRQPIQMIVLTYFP
# 697 NFkB inh = inhibitors of the PMA/ionomycin-induced NF-kB reporter in 697 B cells | 697 B-cell NF-kB luciferase reporter, 16 h | inhibition, % at 4 µM | 330,000 compounds, 0.33% hits | AID 435022; in the data active means inhibition above about 35%
# CSC inhib = blocks cancer stem cells. cancer stem cell-like cells viability, luminescence. inhibition, % at 7.5 µM. 300,000 compounds, 1.1% hits. AID 2717; in the data active means inhibition above about 75%; inconclusive means no clear call, values can overlap the other calls; tested in HMLE shEcad cells
# Mdm2-MdmX conf = confirmation of human Mdm2/MdmX interaction inhibitors. inhibition, % at 8 µM. 10,000 compounds, 55% hits. Mdm2-MdmX binding, luminescent assay. AID 489028. shares compounds with Mdm2 MdmX PPI; in the data active means inhibition above about 40%
# FLuc counter = counter-screen for Mdm2/MdmX inhibitors: full-length luciferase; shares compounds with Mdm2 MdmX PPI; SaOS-2 full-length luciferase counterscreen, luminescence; inhibition, % at 8 µM; 6,200 compounds, 77% hits; AID 504607;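 active means mean inhibition at 8 µM reaching about 37%, which flags the compound as non-specific, limit read from the data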;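 further: p53-null SaOS-2 cells with luciferase driven by a doxycycline-inducible promoter; compound on cells about two nights before reading with doxycycline added after day one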
# * hit, by the source's call; ? = inconclusive; . = no result shown. Shown are actives, neighbours in structure and some others; about 4.5% of the full set was active somewhere.
SMILES,aSyn 5UTR inh,Jurkat NFkB inh,Gli-Sufu block,Mdm2 MdmX PPI,697 NFkB inh,CSC inhib,Mdm2-MdmX conf,FLuc counter
C[C@@]12C(=O)Nc3ccc(F)cc3C(=O)N1[C@H]1c3cc(Cl)ccc3OC[C@@H]1[C@@H]2c1ccccc1,.,9.6,-1.7,56.2*,-11.9,56.9,33.6,.
COc1ccc(NC(=O)N2CCCc3ccccc32)cc1,-45.6,-8.5,-9.8,12.2,8.7,.,.,.
COc1ccc(OC)c(NC(=O)C2CCCN(S(=O)(=O)c3c(C)noc3C)C2)c1 (stereo not drawn),-4.1,-3.3,3.1,-1.3,-17.9,-5.3,.,.
COC(=O)[C@@]12CCCCN1[C@H](c1ccc(-c3cc(C(C)=O)cs3)cc1)[C@H]1C(=O)N(C)C(=O)[C@H]12,14.9,-15.7,12.8,67.4*,-7.1,-11.0,22.4,.
O=C(Nc1nc2ccc(Cl)cc2s1)c1ccc(N2CCCCC2)c([N+](=O)[O-])c1,4.4,-6.6,-3.1,60.8*,8.0,14.7,42.4*,53.7*
COc1ccc(-n2c(C)cc(C(=O)Cn3nnc4ccccc4c3=O)c2C)cc1,-18.0,-10.0,-50.0,-9.8,-21.7,18.7,.,.
Cn1nc(CSc2ccccc2)c(C=O)c1Cl,-50.6,-16.6,-20.5,-2.8,-26.5,-4.3,.,.
CCOC(=O)c1ccc(NC(=O)N2CCc3ccccc3C2)cc1,6.8,-22.3,-3.1,-12.4,-52.1,1.4,.,.
O=C(OC1CCOC1=O)c1ccc(Cl)c(S(=O)(=O)N2CCOCC2)c1 (stereo not drawn),.,-4.4,-1.7,-15.6,24.8,-1.7,.,.
O=C(Cc1ccccc1)Nc1cccc(N2CCCC2)c1,.,-5.5,-4.0,-10.7,-12.8,16.3,.,.
COc1ccc(S(=O)(=O)Nc2cccc(-c3ccc(N4CCCCCC4)nn3)c2)c(OC)c1,22.1,-41.0,-14.5,-3.3,-45.1,-6.8,.,.
C/C(=N/NC(=O)c1sc(=S)n(C)c1C)c1ccccc1,-14.9,6.8,-9.9,53.1*,6.3,-5.7,5.3,.
CCOC(=O)/C(=C/c1ccc(OC(F)F)cc1)C1=Nn2c(nnc2-c2ccc(Cl)cc2)SC1,.,.,10.2,.,.,.,.,.
CN(C)CCCNc1nc2sc3c(c2c(=O)n1CCc1ccccc1)CCCCC3,36.1,0.1,11.5,69.7*,7.4,9.9,28.9,.
Cc1cc(NC(=O)CSc2nnc3c(C)cc4cc(C)c(C)cc4n23)no1,16.2,8.0,1.0,77.6*,2.3,1.4,-7.3,.
O=S(=O)(c1ccccc1)c1nnn2c1nc(NC1CCN(Cc3ccccc3)CC1)c1ccccc12,22.9,10.7,40.1,53.8*,-9.8,16.8,33.4,.
COc1cccc(/C(O)=C/c2nc3ccc(C(=O)NCCc4cccc(C)c4)cc3[nH]c2=O)c1,-32.3,10.0,23.8,64.7*,-2.3,15.7,2.5,.
Cc1ccc(OCc2nnc(SCC(=O)Nc3nccs3)n2-c2ccccc2)cc1C,-14.7,-3.7,8.6,54.8*,-1.6,-12.6,25.0,.
COc1ccc(C(=O)CCC(=O)O)cc1,-17.8,5.3,1.8,-14.2,-0.2,-4.3,.,.
Cc1[nH]c2ccccc2c1/C=C/c1nc2ccccc2c(=O)n1-c1ccc([N+](=O)[O-])cc1,6.8,31.3,22.1,64.3*,-65.5,9.3,-16.2,.
CC(C)OCCCn1c(=N)c(C(N)=S)cc2c(=O)n3ccccc3nc21,8.6,-8.1,11.2,61.1*,13.3,2.8,30.1,.
C=CCC[C@@H](Cc1ccc(F)cc1)C(=O)OC[C@@H](Cc1c[nH]c2ccccc12)NC(=O)[C@H](CC=C)CC(=O)N[C@H](CO)Cc1ccccc1,.,-0.9,3.4,75.8*,-14.4,.,24.6,.
Cc1ccccc1OCCn1cc(C(=S)N2CCCC2)c2ccccc21,4.9,6.9,0.5,8.9,4.0,9.3,.,.
CN(C)CCCNC(=S)NCC(c1ccc(Cl)cc1Cl)c1c[nH]c2ccccc12 (stereo not drawn),110.6*,-8.8,6.2,88.8*,15.9,-14.6,64.5*,29.2
COc1cccc(/C=C/C(=O)Nc2cccc(C(C)=O)c2)c1OC,-126.0,-74.3,-58.5,-19.9,-12.9,-2.3,.,.
SMILES,aSyn 5UTR inh,Jurkat NFkB inh,Gli-Sufu block,Mdm2 MdmX PPI,697 NFkB inh,CSC inhib,Mdm2-MdmX conf,FLuc counter
COc1cc(OC)c2c(-c3cccc(-c4sccc4C(C)=O)c3)cc(=O)oc2c1,.,.,67.1*,71.9*,-8.5,.,54.5*,55.1*
COc1ccc(C(=O)c2ccc(Br)cc2)c2ccccc12,-5.5,11.2,-12.6,52.2*,-8.3,70.8,52.7*,79.9*
COc1ccc(C(CNC(=O)c2oc3cc(C)c(Cl)cc3c2C)N2CCCCC2)cc1 (stereo not drawn),-7.1,-9.6,13.2,82.2*,1.0,10.9,36.4,.
Cc1ccc(NC(=O)COC(=O)CCC2CCCC2)c(Br)c1,.,4.3,-6.8,-18.5,15.1,.,.,.
CCn1c(SCC(=O)Nc2cc3oc4ccccc4c3cc2OC)nnc1-c1cccs1,-31.4,14.4,-5.9,50.8*,6.6,6.5,11.5,.
CCOC(=O)c1c(NC(=O)c2ccc(S(=O)(=O)N3CCOCC3)cc2)sc2c1CC(C)(C)NC2(C)C,-25.4,19.0,15.8,55.4*,-16.2,12.0,34.4,.
Cc1cc2cc3c(=O)[nH]c(=O)[nH]c3nc2cc1C,4.4,-9.1,.,53.1*,-18.3,11.8,16.9,.
COc1ccc(-c2cc3c(=O)n(CC(=O)NCCCN4CCC(N5CCCCC5)CC4)ncn3n2)cc1,-2.5,-112.1,-2.1,67.5*,-71.5,17.7,26.3,.
N#Cc1c(-c2ccccc2)c(-c2ccccc2)nn(CC(=O)NNC(=O)Nc2ccc(Cl)c(Cl)c2)c1=O,33.5,11.0,14.6,62.7*,-16.2,105.4*,47.3*,35.9
CCCC(=O)OCCNc1cc(Sc2nc3ccccc3[nH]2)c2nonc2c1[N+](=O)[O-],-1.9,-2.3,-15.0,96.1*,25.2,3.9,99.2*,52.6*
Cc1ccc2c(c1)C(=O)C(=O)N2CC1COc2ccccc2O1 (stereo not drawn),-37.2,-17.3,.,35.2,-3.5,12.4,.,.
COc1ccc(CNC(=O)c2c(N)n(CCCN3CCOCC3)c3nc4ccccc4nc23)cc1,-20.6,-11.6,18.2,56.5*,-4.4,82.5*,26.2,.
O=C(N/N=C/c1ccc(Cl)cc1Cl)c1n[nH]c2c1CCCC2,-5.9,15.8,-63.0,-57.2,-127.1,-1.9,.,.
COc1ccc(S(=O)(=O)N2CCOCC2)cc1NC(=O)c1ccc(S(=O)(=O)N2CCCCC2)cc1,.,.,1.9,.,.,.,.,.
CCN(CC)C(=O)Oc1cc(=O)n2c3c(cccc13)CCC2,-5.9,9.4,-4.4,19.3,-1.6,-3.2,.,.
CCOC(=O)c1cnc2ccc(OCC)cc2c1NCCCN1CCOCC1,-19.7,3.8,38.9,2.7,-7.2,-9.7,.,.
OC(COc1cccc2ccccc12)CN1CCN(c2cccc(Cl)c2)CC1 (stereo not drawn),-10.4,8.9,8.3,-6.7,5.2,36.2,.,.
